Measurements published in PubChem BioAssay (NCI).
About 79,000 compounds went through this panel and 15% of them were active in at least one assay; those are over-represented in the sample as a whole. Rule as the data show it: active = growth inhibition above about 70%; inactive = the rest.

Key:
[1] = NCI Yeast Anticancer Drug Screen. Data for the rad50 strain (AID 155);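 also: 0% = growth of vehicle-only cultures of the same strain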; conditions: S. cerevisiae rad50 strain growth inhibition; at 50.0 µM; stronger effect = higher value
Summary of the method: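 Cells are treated with compound, grown, and their growth is then scored against vehicle-only cultures of the same repair-deficient yeast strain.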

[2] = NCI Yeast Anticancer Drug Screen. Data for the mec2-1 strain (AID 157); conditions: S. cerevisiae mec2-1 strain, at 50.0 µM, stronger effect = higher value
Summary of the method: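 mec2-1 yeast strain, carrying an alteration in DNA damage repair or cell cycle control, was exposed to compounds; growth inhibition was measured relative to vehicle-treated controls.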

[3] = NCI Yeast Anticancer Drug Screen. Data for the sgs1 mgt1 strain (AID 161);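 also: 0% = growth of cultures given vehicle only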; conditions: S. cerevisiae sgs1 mgt1 strain, at 50.0 µM, stronger effect = higher value
Summary of the method: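 Compounds are added to genetically altered yeast, and growth is compared with cultures given vehicle alone to give percent inhibition.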

[4] = NCI Yeast Anticancer Drug Screen. Data for the cln2 rad14 strain (AID 165);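 also: 0% = growth equal to vehicle treated cultures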; conditions: S. cerevisiae cln2 rad14 strain, at 50.0 µM, stronger effect = higher value
Summary of the method: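 Yeast carrying cln2 and rad14 alterations (cell cycle control and DNA damage repair) were exposed to compounds. Growth inhibition was measured against vehicle-treated controls.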

[5] = NCI Yeast Anticancer Drug Screen. Data for the bub3 strain (AID 167); conditions: S. cerevisiae bub3 mutant strain, at 50.0 µM, stronger effect = higher value
Summary of the method: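 Part of a panel of yeast mutants defective in DNA damage repair or cell cycle regulation. Each strain is grown with compound, and inhibition is calculated relative to solvent-treated cultures.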

[6] = NCI Yeast Anticancer Drug Screen. Data for the mlh1 rad18 strain (AID 175); conditions: S. cerevisiae mlh1 rad18 strain growth inhibition; at 50.0 µM; stronger effect = higher value
Summary of the method: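 Growth inhibition of the yeast strain was measured after compound exposure and expressed relative to vehicle-treated controls. The strain carries defined defects in DNA damage repair.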

Measured: growth inhibition

CCOC(=O)Nc1nn(-c2ccc3ccccc3n2)c(=O)[nH]1
inactive: [1] 15.7% | [2] 1.65% | [3] 10.7% | [4] 11.9% | [5] 7.75% | [6] 13.7%

CC(C)(C)c1ccc(-c2nc3ccc(Cl)cc3c(=O)o2)cc1
inactive: [1] -26.6% | [2] -24.5% | [3] -7.85% | [4] -48.3% | [5] -17.6% | [6] 0.45%

CN(C)C(=O)OC1CCCCC1
inactive: [1] -8.1% | [2] -9.4% | [3] -18.8% | [4] -18.7% | [5] -19.6% | [6] -12.6%

N#Cc1c2c(c(=O)n3c1[nH]c1ccccc13)CCC2
inactive: [1] -23.9% | [2] 11.4% | [3] -15.6% | [4] -3.25% | [5] -1.6% | [6] -8.2%

CC(C)C1CC(N(C)C)=CC(=O)N1 (stereo not given)
inactive: [1] -41.5% | [2] 5.95% | [3] 2.75% | [4] -14.4% | [5] 10.8% | [6] 10.9%

CN(C)CCC(=O)N1CCc2c([nH]c3ccccc23)C1c1cccnc1 (stereo not given)
inactive: [1] -15.2% | [2] -34.6% | [3] -21.6% | [4] 6.55% | [5] 5.65% | [6] -40.5%

CCO/N=C(\C(=O)NO)c1ccccc1
inactive: [1] -6.35% | [2] 1.6% | [3] 1.5% | [4] -24.4% | [5] -1.9% | [6] 13.2%

CCn1c2ccccc2c2nnc(NCCCO)nc21
inactive: [1] -14.7% | [2] -31.3% | [3] -16.5% | [4] -1.25% | [5] -51.7% | [6] 7.55%

CCCCOC(=O)C(C)OC(=O)/C=C\C(=O)OC(C)C(=O)OCCCC (stereo not given)
inactive: [1] 7.5% | [2] -7.5% | [3] 6.9% | [4] 4.05% | [5] 2.4% | [6] 15.9%

NS(=O)(=O)c1ncc(C(=O)N2CCN(Cc3ccccc3)CC2)[nH]1
inactive: [1] -6.15% | [2] -7.75% | [3] 7.2% | [4] -11.7% | [5] 1.05% | [6] 6.95%

CC(=O)O[C@]12CCCCCC1C1(O)C(O)CCCC[C@H]12 (stereo not given in full)
inactive: [1] 10.2% | [2] -23.6% | [3] -21.2% | [4] 4.45% | [5] -10.3% | [6] -16.4%

O=C(Oc1ccccc1)C(c1ccccc1)c1ccccc1
inactive: [1] -9.95% | [2] 0.7% | [3] 7.95% | [4] -59.7% | [5] 16.7% | [6] -10.5%

CCC(=O)OCC(OC(=O)CC)C(OC(=O)CC)C(OC(=O)CC)C(COC(=O)CC)OC(=O)CC (stereo not given)
inactive: [1] -0.5% | [2] 6.95% | [3] -16.6% | [4] -31.6% | [5] 1.35% | [6] -3.75%

CC/C=N/NC(=O)OCC
inactive: [1] -9.8% | [2] -4.85% | [3] -13.9% | [4] 1.1% | [5] -3.3% | [6] -6.85%

Clc1ccc(C2OCCCO2)cc1
inactive: [1] -21.1% | [2] 7.8% | [3] -9.7% | [4] 10.2% | [5] -8.4% | [6] -1.65%

COC(=O)c1nc(N)nc(C(=O)OC)c1C(=O)c1ccc(Cl)c(Cl)c1
inactive: [1] -7.6% | [2] 7.15% | [3] -18.5% | [4] -5.05% | [5] 3.2% | [6] 10.6%

C/C(Cc1cccc2ccccc12)=N/NC(N)=O
inactive: [1] 2.35% | [2] -27.8% | [3] -19.1% | [4] -8% | [5] -12.1% | [6] -8.45%

C[C@@H]1CC[C@@]2(C)C(C(=O)O)=CCCC2[C@@]1(C)CC(=O)c1ccoc1 (stereo not given in full)
inactive: [1] -11.9% | [2] -8.55% | [3] -36.1% | [4] -17.1% | [5] -42.5% | [6] -35.2%

C[N+](C)(C)/C=C/c1ccccc1
inactive: [1] 30.8% | [2] -8.2% | [3] 21% | [4] -11.3% | [5] 0.2% | [6] 38.9%

CC(=N/N(C)c1ccccc1)/C(C)=N/N(C)c1ccccc1
inactive: [1] 19.1% | [2] 6.7% | [3] 3.7% | [4] 3.65% | [5] 4.35% | [6] 15.8%

Cc1cc2ccccc2nc1-c1ccncc1
inactive: [1] 3.45% | [2] -3.15% | [3] -7.35% | [4] -44.6% | [5] -6.75% | [6] 1.2%

CNC(=O)/C(=C\c1ccccc1)NC(C)=O
inactive: [1] 9% | [2] -13.6% | [3] 6% | [4] -54.7% | [5] 17.9% | [6] -25.1%

CNc1nc(C)nc(NC)n1
inactive: [1] -29.9% | [2] -5.1% | [3] -30.4% | [4] -36.2% | [5] 18.4% | [6] -22.9%

COc1ccc(NC(=O)C(=O)C2CNC(=O)NC2=O)c(OC)c1 (stereo not given)
inactive: [1] -9.2% | [2] -5.8% | [3] -17.6% | [4] -6.65% | [5] -13.1% | [6] -17.3%

O=C1C(Cl)=C(Cl)C(=O)N1c1ccccc1Cl
inactive: [1] 42.5% | [2] 23.6% | [3] 36.5% | [4] 43.9% | [5] 34.7% | [6] 55.5%

O=C(N/N=C1\C(=O)N(c2nccs2)C(=O)C(=O)C1c1nc2ccccc2s1)c1ccccc1O (stereo not given)
inactive: [1] 23.1% | [2] 16.9% | [3] 20.4% | [4] 30.1% | [5] 4.5% | [6] 34.1%

O=C(O)c1ccccn1
inactive: [1] -37.6% | [2] -3% | [3] 33.8% | [4] -6.1% | [5] -3.85% | [6] 30%

O=[N+]([O-])c1ccc(Cl)c(/C=C/c2ncccn2)c1
inactive: [1] 11.4% | [2] 10.1% | [3] 7.9% | [4] -28.1% | [5] -1.45% | [6] 13.9%

CSC1NN=C(CCC(=O)Nc2ccc(C)cc2)O1 (stereo not given)
inactive: [1] -37.7% | [2] 5.25% | [3] 13% | [4] -21.1% | [5] -3.8% | [6] 12.9%

OCC(CO)=C1c2ccccc2-c2ccccc21
inactive: [1] 11% | [2] -6.2% | [3] -8.15% | [4] -28.8% | [5] -1.5% | [6] 5.55%

NNC(=O)C(=O)NN=C(C(Cl)(Cl)CO)C(Cl)(Cl)CO
inactive: [1] 18.9% | [2] -0.65% | [3] 15.1% | [4] 14.1% | [5] 22.3% | [6] 20.4%

CCOC(=O)Cn1nnnc1N
inactive: [1] -3.4% | [2] 23.6% | [3] -5.2% | [4] -21.9% | [5] -13.8% | [6] 30.6%

CCCCCCCCCCCCCCCCS(=O)(=O)N/N=C/c1ccccc1O
inactive: [1] 25.9% | [2] 26.2% | [3] 30.2% | [4] 18.2% | [5] 6.2% | [6] 20.2%

CC(=O)Nc1cc(F)c(N=Nc2ccc(F)cc2)c(F)c1
inactive: [1] 5.3% | [2] -0.6% | [3] 13.4% | [4] -36.9% | [5] -16.1% | [6] 3.45%

N#CC1C(=O)NC(=O)C(C#N)C1c1ccc(Cl)cc1Cl (stereo not given)
inactive: [1] 38.9% | [2] 10.1% | [3] 32.6% | [4] 22.1% | [5] -3.55% | [6] 19.9%

O=C(NC(=O)C(F)(F)F)Nc1cccc(C(F)(F)F)c1
inactive: [1] 15.6% | [2] 1.1% | [3] -14.1% | [4] -4.85% | [5] -8.25% | [6] 2.9%

NCC(=O)N[C@H]1c2ccsc2/C(=N/O)[C@H]1O
inactive: [1] 3.1% | [2] 5.95% | [3] 3.65% | [4] 11.3% | [5] -10.2% | [6] 33.2%

C/C(CC(C)C)=N\NC(=O)Nc1ccccc1Cl
inactive: [1] 4.5% | [2] 5.7% | [3] -2.4% | [4] -3.85% | [5] 26.7% | [6] 6.35%

Nc1ccc2c(c1)C(=O)c1ccccc1C2=O
inactive: [1] 4.4% | [2] -1.55% | [3] -12.9% | [4] 6.55% | [5] 8.95% | [6] -0.55%

CCOC(=O)COC(=O)CCc1ccccc1
inactive: [1] 0.3% | [2] -39.6% | [3] -5% | [4] -36.8% | [5] -12.9% | [6] 0.45%
